Read-out in test [1]: UDP glucuronosyltransferase (UGT1A6), UGT1A6 (gene 54578)
The test can be described thus: LTEA_HepaRG_UGT1A6: Life Technologies and Expression Analysis (LTEA) Assay for UDP glucuronosyltransferase (UGT1A6) using HepaRG (AID 2283539; active means hit-call score of the fitted dose curve at least 0.9, where 1 is the maximum; inactive means score below 0.9). The following applies: mRNA level, 48 h; actives raise or lower the signal. Put shortly:
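Measures mRNA change in HepaRG hepatic cells exposed 48 h to chemicals (eight-point, maximum 100 uM, 0.5% DMSO vehicle) in serum-free induction medium. Expression normalized to endogenous controls; DMSO served as negative control and baseline.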

Read-out in test [2]: X-box binding protein 1 (XBP1), XBP1 (gene 7494)
In words: LTEA_HepaRG_XBP1: Life Technologies and Expression Analysis (LTEA) Assay for X-box binding protein 1 (XBP1) using HepaRG (AID 2283540; active means hit-call score of the fitted dose curve at least 0.9, where 1 is the maximum; inactive means score below 0.9). The following applies: mRNA level, 48 h; actives raise or lower the signal. Put shortly:
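Eight concentrations (half-log, highest 100 uM, 0.5% DMSO) tested in duplicate on HepaRG cells over 48 h in serum-free induction medium; qRT-PCR of XBP1 normalised to ACTB, GAPDH, POLR2A.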

A short description of test [3]: LTEA_HepaRG_LDH_cytotoxicity: Cytotoxicity Assessment in the Life Technologies and Expression Analysis (LTEA) Assay (AID 2283563).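 On AC50: LDH activity released into spent culture medium as a marker of cell death.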 Put shortly: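 Spent-medium LDH after 48 h chemical exposure of HepaRG cells in serum-free induction medium; eight concentrations, half-log dilutions from 100 uM, duplicate wells, fitted upward relative to 0.5% DMSO.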
A short description of test [4]: TOX21_p53_BLA_p2_viability: Viability Assessment in the Tox21 HCT-116 p53 Agonism Beta-lactamase Assay, Phase 2 (AID 2283591).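 Further: compound exposure lasted 16 h at 37 °C; actives lower the ATP signal meaning cytotoxicity.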 Put shortly:
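HCT116 p53-bla cells, 4000/well, dosed after 5 h plating (217-fold dilution of DMSO stocks) and incubated 16 h at 37C. Viability taken as cellular ATP by CellTiter-Glo luminescence after 30 min RT; signal loss marks cytotoxicity.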

For test [5], the target named is Cellular tumor antigen p53 (Homo sapiens) (UniProt P04637). The test can be described thus: TOX21_p53_BLA_p2_ratio: Tox21 HCT-116 p53 Agonism Beta-lactamase Assay, Ratio, Phase 2 (AID 2283592). Put shortly:
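Human colon HCT116 cells with an inducible p53 beta-lactamase reporter are exposed to test chemicals for 16 h at 37C. Reporter induction is read as the 460/530 nm emission ratio after CCF4-AM loading, normalized to DMSO.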

A short description of test [6]: TOX21_p53_BLA_p3_viability: Viability Assessment in the Tox21 HCT-116 p53 Agonism Beta-lactamase Assay, Phase 3 (AID 2283593).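 Further: cells exposed to compound for 16 h before reading.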 Put shortly: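 HCT116 cells, 4000/well, dosed 5 h after plating by pin transfer (217-fold dilution from DMSO stock) and incubated 16 h at 37C, 5% CO2. Viability read as ATP luminescence with CellTiter-Glo after 30 min at room temperature.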

The target in test [7] is Cellular tumor antigen p53 (Homo sapiens) (UniProt P04637). The test can be described thus: TOX21_p53_BLA_p3_ratio: Tox21 HCT-116 p53 Agonism Beta-lactamase Assay, Ratio, Phase 3 (AID 2283596). Put shortly:
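HCT116 p53-bla cells (4000/well) given compound in DMSO (217-fold dilution) after 5 h, incubated 16 h at 37C. CCF4-AM substrate 2 h at room temperature; 460/530 nm emission ratio, gain fitted against DMSO.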

The nature of test [8]: TOX21_p53_BLA_p4_viability: Viability Assessment in the Tox21 HCT-116 p53 Agonism Beta-lactamase Assay, Phase 4 (AID 2283597).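 Further: hits lower the luminescence signal meaning cytotoxicity.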 Put shortly: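 Luminescent ATP readout (CellTiter-Glo, 30 min, room temperature) in the same wells as the p53 bla ratio. HCT116 cells were treated for 16 h at 37C with DMSO-dissolved compounds.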
Test [9] deals with Cellular tumor antigen p53 (Homo sapiens) (UniProt P04637). In words: TOX21_p53_BLA_p5_ratio: Tox21 HCT-116 p53 Agonism Beta-lactamase Assay, Ratio, Phase 5 (AID 2283599). Put shortly:
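HCT-116 p53-bla cells (4000/well) plated 5 h, dosed with compound (217-fold DMSO dilution) for 16 h at 37 C; CCF4-AM substrate 2 h at room temperature. Activity is the 460/530 nm emission ratio (405 nm excitation), fitted in gain-of-signal direction versus DMSO.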

Test [10] is described as follows: TOX21_p53_BLA_p5_viability: Viability Assessment in the Tox21 HCT-116 p53 Agonism Beta-lactamase Assay, Phase 5 (AID 2283600). Put shortly: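 Seeded cells (4000/well) settle 5 h before compound addition. Plates then incubate 16 h at 37C, receive FRET substrate for 2 h, and finally CellTiter-Glo, with luminescence measured after a 30 min room-temperature incubation.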

Test [11] addresses Cellular tumor antigen p53 (Homo sapiens) (UniProt P04637). The test can be described thus: TOX21_p53_BLA_p4_ratio: Tox21 HCT-116 p53 Agonism Beta-lactamase Assay, Ratio, Phase 4 (AID 2283601). Put shortly:
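HCT-116 p53 beta-lactamase reporter cells (4000/well) preincubated 5 h, then compound (217-fold dilution of DMSO stock) for 16 h at 37C. CCF4-AM substrate added 2 h at room temperature; 460/530 nm emission ratio fitted upward versus DMSO.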

Test [12] in a line: Tanguay_ZF_120hpf_MORT_legacy: (Legacy) Oregon State University Tanguay Lab 120 Hour Post-fertilization zebrafish Assay for Mortality (AID 2283633). Put shortly: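 Single dechorionated Tropical 5D embryos were held with test chemical (0.64% DMSO final) from 6 to 120 hpf at 28C under foil. Deaths at 24 or 120 hpf were recorded as binary calls, analysed for increase over DMSO controls.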

Test [13] can be described thus: Tanguay_ZF_120hpf_YSE_legacy: (Legacy) Oregon State University Tanguay Lab 120 Hour Post-fertilization zebrafish Assay for Yolk Sac Edema (AID 2283634).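 On AC50: actives raise the incidence of yolk sac edema above the DMSO baseline.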 Put shortly:
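Single dechorionated embryos were held in sealed plates at 28C with test chemical (0.64% DMSO final) from 6 hpf until 120 hpf. Edema of the yolk sac was then recorded as a binary endpoint; non-mortality endpoints were skipped for dead embryos.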

Test [14] can be described thus: Tanguay_ZF_120hpf_AXIS_legacy: (Legacy) Oregon State University Tanguay Lab 120 Hour Post-fertilization zebrafish Assay for Body Axis Malformation (AID 2283635). Put shortly: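 Each dechorionated embryo was exposed alone from 6 hpf, with DMSO at 0.64% (vol/vol) and trimethyltin chloride 5 uM as positive control. Axis malformation was recorded at 120 hpf unless the embryo had died.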

Test [15] is described as follows: Tanguay_ZF_120hpf_EYE_legacy: (Legacy) Oregon State University Tanguay Lab 120 Hour Post-fertilization zebrafish Assay for Eye Malformation (AID 2283636).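 Further: binary presence or absence of eye malformation scored by brightfield in 120 hpf larvae.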 Put shortly:
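Dechorionated Tropical 5D zebrafish embryos, one per well from 6 hpf, static exposure to 120 hpf at 28C, 0.64% DMSO. Eye malformation scored present/absent by brightfield; dead embryos not scored.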

Test [16] is described as follows: Tanguay_ZF_120hpf_SNOU_legacy: (Legacy) Oregon State University Tanguay Lab 120 Hour Post-fertilization zebrafish Assay for Snout Malformation (AID 2283637). Put shortly: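 Dechorionated tropical 5D wild-type zebrafish embryos exposed statically from 6 to 120 hpf at 28C, one per well, in 0.64% DMSO. Snout malformation scored as present/absent by brightfield at 120 hpf; dead embryos not scored.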

The nature of test [17]: Tanguay_ZF_120hpf_JAW_legacy: (Legacy) Oregon State University Tanguay Lab 120 Hour Post-fertilization zebrafish Assay for Jaw Malformation (AID 2283638).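 On AC50: active means more embryos with jaw malformation than DMSO controls.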 Put shortly: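 Wild-type 5D embryos, chorion removed at 4 hpf, dosed singly from 6 hpf; 28C static, sealed, foil-covered, to 120 hpf. Endpoint: jaw defect yes/no (brightfield); mortality excludes scoring.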
Test [18] can be described thus: Tanguay_ZF_120hpf_OTIC_legacy: (Legacy) Oregon State University Tanguay Lab 120 Hour Post-fertilization zebrafish Assay for Otic Vesicle Malformation (AID 2283639). Put shortly: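 Tropical 5D wild-type zebrafish embryos were exposed statically in sealed, foil-covered plates at 28C until 120 hpf, with 0.64% (vol/vol) DMSO final. Otic vesicle malformation was scored present/absent by brightfield microscopy, with DMSO as baseline.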

Test [19] can be described thus: Tanguay_ZF_120hpf_PE_legacy: (Legacy) Oregon State University Tanguay Lab 120 Hour Post-fertilization zebrafish Assay for Pericardial Edema (AID 2283640).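 On AC50: potency for increased incidence of pericardial edema versus DMSO baseline.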 Put shortly: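 Zebrafish larvae are exposed from early development to 120 hpf at 28C, with 0.64% DMSO final. Each surviving larva receives a yes/no pericardial edema call by brightfield imaging, analysed relative to the DMSO baseline.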

Test [20] can be described thus: ATG_XTT_Cytotoxicity: Cytotoxicity Assessment in the Attagene TRANS-FACTORIAL HepG2 Assay (AID 2283584). Put shortly: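 24 h chemical exposure of reporter-transfected HepG2; XTT signal loss vs DMSO indicates cytotoxicity.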

Records with an inconclusive call do not appear. A structure can be active in one record and inactive in another. The source made the active and inactive calls. How the source made its calls, unless noted: active means hit-call score of the fitted dose curve at least 0.9, where 1 is the maximum; inconclusive means response in the unintended direction; inactive means score below 0.9.

Chain of Cellular tumor antigen p53 (Homo sapiens) (P04637 whole entry, looked up): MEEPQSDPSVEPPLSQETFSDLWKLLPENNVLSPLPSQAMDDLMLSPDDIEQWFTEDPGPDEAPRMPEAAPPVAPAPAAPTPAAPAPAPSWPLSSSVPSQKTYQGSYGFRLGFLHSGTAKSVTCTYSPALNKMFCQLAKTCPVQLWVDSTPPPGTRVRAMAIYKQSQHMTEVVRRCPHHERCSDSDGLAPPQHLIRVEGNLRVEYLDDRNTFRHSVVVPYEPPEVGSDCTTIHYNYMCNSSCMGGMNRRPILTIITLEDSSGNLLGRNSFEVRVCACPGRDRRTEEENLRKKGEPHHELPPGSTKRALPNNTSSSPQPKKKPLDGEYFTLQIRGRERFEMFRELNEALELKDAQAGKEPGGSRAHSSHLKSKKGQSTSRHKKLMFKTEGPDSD

The AC50 is the midpoint of the concentration-response curve, whichever way the signal moves. With `Nc1ccccc1N`, the AC50 was 75.8 µM (active) in [1]; 88.2 µM (active) in test [2]; 68.6 µM (active) in [3]; 68.5 µM (active) in [7]; 23 µM (active) in test [8]; 46.3 µM (active) in test [13]. Further, the AC50 was 49.4 µM (active) in test [17] and 10.5 µM (active) in [19]. The compound was called inactive in test [4], in test [5], in test [6], in test [7], in test [8] and in [9]. The call in test [10], in test [11], in test [12], in [14], in test [15] and in test [16] was inactive. For the same compound, the outcome in test [18] was inactive.
`CC1(C)CC(N=C=O)CC(C)(CN=C=O)C1` (stereo unspecified): the compound was called inactive in [1], in [2], in test [3], in test [20], in test [5] and in test [6]. Further, the result in test [7], in test [8], in test [9], in test [10], in [11] and in [12] was inactive. The outcome in test [13], in [14], in test [17], in test [18] and in test [19] was inactive.
On to `O=C(OCCCCCOC(=O)c1ccccc1)c1ccccc1`, for which the outcome in test [1], in test [3], in [20], in test [5], in test [6] and in test [7] was inactive. The result in test [8], in test [9], in [10], in test [11], in [12] and in test [13] was inactive. Further, the outcome in test [14], in test [15], in test [16], in test [17], in test [18] and in [19] was inactive. In test [2], the AC50 is 0.761 µM (active).
Regarding `CN1CCCC1=O`, the result in test [1], in test [2], in test [3], in [20], in test [5] and in test [6] was inactive. Further, the outcome in [7], in test [8], in [9], in [10], in test [11] and in [12] was inactive. Moreover, the compound was classed as inactive in [13], in [14], in test [15], in test [17], in test [18] and in test [19].
For `Cc1oc(-c2ccccc2)nc1CCOc1cccc2c1ccn2CCC(=O)O`, the values for the concentration at half-maximal activity (AC50) in test [1], in test [3] and in test [5] were 79.8 µM (active), 81.4 µM (active) and 68.6 µM (active), respectively. For the same compound, the compound was called inactive in [2], in test [4], in test [6], in test [7], in test [8] and in test [9]. The compound was called inactive in [10], in [11], in [12], in test [13], in test [14] and in test [16]. Also, the compound was classed as inactive in [17], in test [18] and in [19].
Take `CCCCN(CCCC)CCCC`: the outcome in test [1], in test [2], in test [3], in test [20], in [4] and in test [5] was inactive. The outcome in test [7], in [8], in test [9], in test [12], in test [13] and in test [14] was inactive. The compound was called inactive in test [16], in test [17], in test [18] and in [19].
As to `CCCCCCCCCCC`, the result in test [1], in test [2], in test [3], in test [20], in test [4] and in test [5] was inactive. Moreover, the outcome in test [7], in test [11], in [12], in test [13], in [14] and in [15] was inactive. Besides, the outcome in test [17], in [18] and in [19] was inactive.
Regarding `CCCCCCCCCCO`, the compound was called inactive in test [1], in test [2], in [3], in test [20], in test [4] and in test [5]. Further, the outcome in test [7], in test [9], in [10], in test [11], in [12] and in [13] was inactive. Moreover, the outcome in [14], in [15], in test [17], in test [18] and in test [19] was inactive.

The values above are taken from PubChem BioAssay (EPA / NIEHS).
